# Some of the results follow. Values without a mark were called inactive. Activity calls are given as the source filed them. Rule as the data show it: active = IC50 below about 20 µM; inactive = the rest.
# Test: mitochondrial permeability transition pore inhibitors, dose response, biochemical, absorbance, uHTS hits (AID 651561)
# Conditions: isolated mitochondria swelling
row,Compound,IC50
1,CN(C)Cc1ccccc1C1(O)c2ccccc2CSc2ccccc21 (stereo not drawn),13.4 µM (active)
2,Brc1ccc(CSc2ccc(-c3ccco3)nn2)cc1,> 100 µM
3,Cc1ccc(-c2noc(CCC(=O)Nc3ccccc3N3CCN(C)CC3)n2)cc1,18.8 µM (active)
4,CCCCOC(=O)CNc1nnc(SCC(=O)OCC)[nH]c1=O,> 100 µM
5,CCCCc1nc(NCCN)c(C#N)c2c1CSC(C)(C)C2,13.3 µM (active)
6,CCCC[C@@H]1CN=C(N)N1CCc1cc(C(F)(F)F)cc(C(F)(F)F)c1,6.67 µM (active)
7,CN1CCC[C@@H]1CCO[C@](C)(c1ccccc1)c1ccc(Cl)cc1,8.66 µM (active)
8,CN(C)Cc1ccc(F)cc1Sc1cc(Cl)ccc1Cl,45 µM
9,NC[C@H](Cc1ccccc1)NCCc1cc(C(F)(F)F)cc(C(F)(F)F)c1,12 µM (active)
10,COc1ccc2sc(N(CCCN(C)C)C(=O)c3ccc(S(=O)(=O)N(C)C4CCCCC4)cc3)nc2c1,7.47 µM (active)
11,Fc1ccc(N2N=C(c3cccs3)CC2c2ccco2)c(F)c1 (stereo not drawn),51.9 µM
12,CCCC(C(=O)OCCN(CC)CC)(c1ccccc1)c1ccccc1,12.5 µM (active)
13,CCNCCC(=O)N1c2ccccc2Sc2ccc(NC(=O)OCC)cc21,32.7 µM
14,Cc1nn(Cc2ccccc2)c2c1C(c1ccccc1)C(C#N)=C(N)O2 (stereo not drawn),25.9 µM
15,O=C(NC1CCN(Cc2ccccc2)CC1)c1cc(Br)c(Br)[nH]1,> 100 µM
16,Cc1ccc2c(c1)C1CN(C)CCC1N2S(=O)(=O)c1ccc(Oc2ccc([N+](=O)[O-])cc2)cc1 (stereo not drawn),17.5 µM (active)
17,FC(F)(F)COc1nc(N2CCCCC2)nc(N2CCNCC2)n1,18.9 µM (active)

row,Compound,IC50
1,O=C(Nc1cccc(C(F)(F)F)c1)c1ccc(N2CCNCC2)c([N+](=O)[O-])c1,8.28 µM (active)
2,CC1(C)CC(=O)c2sc(N)nc2C1,> 100 µM
3,COc1ccc(/C=C(/CC(=O)Nc2ccc(C)cc2)c2nc3ccccc3s2)cc1,45.4 µM
4,C[C@@H](CN1CCC[C@H]1CN1C(N)=NC[C@@H]1Cc1ccccc1)N1C[C@@H](Cc2ccccc2)N(CCCC2CCCC2)C1=N,3.54 µM (active)
5,CCCCCCCCCCCCN1C(=O)CSC1c1cccnc1 (stereo not drawn),9.05 µM (active)
6,Cc1cc(C)c(NC(=O)C[N+](C)(C)CC(O)COc2cccc3ccccc23)c(C)c1 (stereo not drawn),3.67 µM (active)
7,N=c1n(Cc2ccc(Cl)cc2)c2ccccc2n1CC(O)c1ccco1 (stereo not drawn),5.87 µM (active)
8,CCOC(=O)c1c(NC(=O)CSc2cn(CC)c3ccccc23)sc2c1CCC2,> 100 µM
9,Clc1ccc(-c2cc(C3CCNCC3)[nH]n2)c(Cl)c1,11.7 µM (active)
10,O=C(COC(=O)c1ccccc1NC(=O)c1ccco1)Nc1ccc2c(c1)OC(F)(F)O2,23.5 µM
11,O=C(c1ccc(Cl)cc1)c1ccc(OCC(O)CN2CCCCC2)cc1 (stereo not drawn),17.4 µM (active)
12,COCCn1c(CN2CCC(Cc3ccccc3)CC2)nc2c1c(=O)n(C)c(=O)n2C,3.99 µM (active)
13,CCCc1[nH]nc2c1C(c1c(C)nn(-c3ccccc3)c1Cl)C(C#N)=C(N)O2 (stereo not drawn),> 100 µM
14,CCCCOc1ccc(CSC(=N)N)cc1[N+](=O)[O-],6.05 µM (active)
15,NC(N)=N/N=C/c1ccc(Cl)c([N+](=O)[O-])c1,7.68 µM (active)
16,O=C(Nc1cccc(-c2cccc(Cl)c2)c1)C1CCN(C2CCC2)CC1,5.2 µM (active)
